“And” between values parts separate entries of the source, which are not always exact repeats. Equal values may be shown once.
Experiments:
[1] = target: MAP/microtubule affinity-regulating kinase 3 (Homo sapiens) (UniProt P27448); settings: at 1 µM;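 further: reported values are averaged percent inhibition of MARK3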
[2] = target: T1, MAP/microtubule affinity-regulating kinase 4 (Homo sapiens) (UniProt Q96L34); settings: at 0.1 µM
T1 sequence (whole entry): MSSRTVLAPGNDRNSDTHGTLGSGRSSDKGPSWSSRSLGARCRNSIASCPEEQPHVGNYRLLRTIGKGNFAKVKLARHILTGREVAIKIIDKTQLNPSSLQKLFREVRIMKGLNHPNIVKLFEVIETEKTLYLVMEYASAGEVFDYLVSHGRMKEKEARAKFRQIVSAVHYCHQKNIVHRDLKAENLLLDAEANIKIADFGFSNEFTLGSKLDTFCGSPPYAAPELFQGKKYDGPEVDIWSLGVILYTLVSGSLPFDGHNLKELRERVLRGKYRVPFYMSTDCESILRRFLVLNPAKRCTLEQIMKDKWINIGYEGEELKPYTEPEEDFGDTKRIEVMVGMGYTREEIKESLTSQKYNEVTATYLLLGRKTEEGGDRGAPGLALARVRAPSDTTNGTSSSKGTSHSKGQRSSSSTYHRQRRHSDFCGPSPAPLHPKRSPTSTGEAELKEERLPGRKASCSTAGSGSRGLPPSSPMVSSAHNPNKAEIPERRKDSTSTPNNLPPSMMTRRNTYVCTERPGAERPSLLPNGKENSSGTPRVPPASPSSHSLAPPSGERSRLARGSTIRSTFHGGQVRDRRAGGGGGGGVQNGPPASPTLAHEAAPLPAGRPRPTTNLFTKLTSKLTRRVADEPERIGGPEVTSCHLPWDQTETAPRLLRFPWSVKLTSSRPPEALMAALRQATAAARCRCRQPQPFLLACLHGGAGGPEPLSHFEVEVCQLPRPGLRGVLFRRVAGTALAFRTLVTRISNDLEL

[3] = target: T1, MAP/microtubule affinity-regulating kinase 4 (Homo sapiens); settings: at 1 µM
[4] = target: Maternal embryonic leucine zipper kinase (Homo sapiens) (UniProt Q14680); settings: at 0.1 µM
[5] = target: Maternal embryonic leucine zipper kinase (Homo sapiens) (UniProt Q14680); settings: at 1 µM
[6] = target: MAP kinase-interacting serine/threonine-protein kinase 1 (Homo sapiens) (UniProt Q9BUB5); settings: at 0.1 µM
[7] = target: MAP kinase-interacting serine/threonine-protein kinase 1 (Homo sapiens) (UniProt Q9BUB5); settings: at 1 µM
[8] = target: MAP kinase-interacting serine/threonine-protein kinase 2 (Homo sapiens) (UniProt Q9HBH9); settings: at 0.1 µM
[9] = target: MAP kinase-interacting serine/threonine-protein kinase 2 (Homo sapiens) (UniProt Q9HBH9); settings: at 1 µM
[10] = target: Serine/threonine-protein kinase MARK2 (Homo sapiens) (UniProt Q7KZI7); settings: at 0.1 µM
[11] = target: Serine/threonine-protein kinase MARK2 (Homo sapiens) (UniProt Q7KZI7); settings: at 1 µM
[12] = target: PAS domain-containing serine/threonine-protein kinase (Homo sapiens) (UniProt Q96RG2); settings: at 0.1 µM
[13] = target: PAS domain-containing serine/threonine-protein kinase (Homo sapiens) (UniProt Q96RG2); settings: at 1 µM
[14] = target: Phosphorylase b kinase gamma catalytic chain, skeletal muscle/heart isoform (Homo sapiens) (UniProt Q16816); settings: at 0.1 µM
[15] = target: Phosphorylase b kinase gamma catalytic chain, skeletal muscle/heart isoform (Homo sapiens) (UniProt Q16816); settings: at 1 µM
[16] = target: T2, Phosphorylase b kinase gamma catalytic chain, liver/testis isoform (Homo sapiens) (UniProt P15735); settings: at 0.1 µM
T2 sequence (whole entry): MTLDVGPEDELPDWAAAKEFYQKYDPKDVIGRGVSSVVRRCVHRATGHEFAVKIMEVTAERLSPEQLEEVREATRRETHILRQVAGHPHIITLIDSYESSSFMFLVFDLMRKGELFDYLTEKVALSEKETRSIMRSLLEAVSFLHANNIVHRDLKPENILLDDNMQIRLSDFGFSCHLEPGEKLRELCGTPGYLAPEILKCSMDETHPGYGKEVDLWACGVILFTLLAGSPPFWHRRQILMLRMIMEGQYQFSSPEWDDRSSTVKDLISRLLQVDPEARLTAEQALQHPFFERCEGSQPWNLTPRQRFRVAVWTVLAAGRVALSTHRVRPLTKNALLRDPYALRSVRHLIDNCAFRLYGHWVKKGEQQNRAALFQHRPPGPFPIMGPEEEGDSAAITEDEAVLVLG

[17] = target: T2, Phosphorylase b kinase gamma catalytic chain, liver/testis isoform (Homo sapiens); settings: at 1 µM
[18] = target: Serine/threonine-protein kinase pim-1 (Homo sapiens) (UniProt P11309); settings: at 0.1 µM
[19] = target: Serine/threonine-protein kinase pim-1 (Homo sapiens) (UniProt P11309); settings: at 1 µM
[20] = target: Serine/threonine-protein kinase pim-2 (Homo sapiens) (UniProt Q9P1W9); settings: at 0.1 µM;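 further: reported value is the mean percent inhibition of PIM2, measured in the GSK PKIS kinase inhibitor set screen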
Sequence of Serine/threonine-protein kinase pim-2 (Homo sapiens) (Q9P1W9 whole entry, looked up): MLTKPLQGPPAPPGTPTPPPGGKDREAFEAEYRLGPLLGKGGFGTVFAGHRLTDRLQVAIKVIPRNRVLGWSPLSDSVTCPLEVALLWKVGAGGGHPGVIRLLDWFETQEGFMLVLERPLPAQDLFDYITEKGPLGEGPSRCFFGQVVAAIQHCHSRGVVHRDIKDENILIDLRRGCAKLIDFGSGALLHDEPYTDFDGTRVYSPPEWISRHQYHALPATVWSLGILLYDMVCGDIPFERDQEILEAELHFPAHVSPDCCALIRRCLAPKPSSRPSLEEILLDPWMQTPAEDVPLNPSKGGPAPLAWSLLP

Sequence of MAP kinase-interacting serine/threonine-protein kinase 1 (Homo sapiens) (Q9BUB5 whole entry, looked up): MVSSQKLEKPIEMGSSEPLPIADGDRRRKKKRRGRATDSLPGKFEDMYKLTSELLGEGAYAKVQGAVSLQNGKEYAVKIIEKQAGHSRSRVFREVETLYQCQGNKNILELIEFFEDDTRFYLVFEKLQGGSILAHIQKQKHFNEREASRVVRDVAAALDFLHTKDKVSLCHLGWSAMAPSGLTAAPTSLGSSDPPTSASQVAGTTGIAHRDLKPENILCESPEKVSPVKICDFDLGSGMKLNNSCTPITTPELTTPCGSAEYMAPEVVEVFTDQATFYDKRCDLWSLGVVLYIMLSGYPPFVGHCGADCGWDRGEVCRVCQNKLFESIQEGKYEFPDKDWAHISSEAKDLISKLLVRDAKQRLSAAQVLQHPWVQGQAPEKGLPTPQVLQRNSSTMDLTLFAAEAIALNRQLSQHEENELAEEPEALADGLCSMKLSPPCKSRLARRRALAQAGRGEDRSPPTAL
Sequence of Serine/threonine-protein kinase MARK2 (Homo sapiens) (Q7KZI7 whole entry, the tested form may be a part): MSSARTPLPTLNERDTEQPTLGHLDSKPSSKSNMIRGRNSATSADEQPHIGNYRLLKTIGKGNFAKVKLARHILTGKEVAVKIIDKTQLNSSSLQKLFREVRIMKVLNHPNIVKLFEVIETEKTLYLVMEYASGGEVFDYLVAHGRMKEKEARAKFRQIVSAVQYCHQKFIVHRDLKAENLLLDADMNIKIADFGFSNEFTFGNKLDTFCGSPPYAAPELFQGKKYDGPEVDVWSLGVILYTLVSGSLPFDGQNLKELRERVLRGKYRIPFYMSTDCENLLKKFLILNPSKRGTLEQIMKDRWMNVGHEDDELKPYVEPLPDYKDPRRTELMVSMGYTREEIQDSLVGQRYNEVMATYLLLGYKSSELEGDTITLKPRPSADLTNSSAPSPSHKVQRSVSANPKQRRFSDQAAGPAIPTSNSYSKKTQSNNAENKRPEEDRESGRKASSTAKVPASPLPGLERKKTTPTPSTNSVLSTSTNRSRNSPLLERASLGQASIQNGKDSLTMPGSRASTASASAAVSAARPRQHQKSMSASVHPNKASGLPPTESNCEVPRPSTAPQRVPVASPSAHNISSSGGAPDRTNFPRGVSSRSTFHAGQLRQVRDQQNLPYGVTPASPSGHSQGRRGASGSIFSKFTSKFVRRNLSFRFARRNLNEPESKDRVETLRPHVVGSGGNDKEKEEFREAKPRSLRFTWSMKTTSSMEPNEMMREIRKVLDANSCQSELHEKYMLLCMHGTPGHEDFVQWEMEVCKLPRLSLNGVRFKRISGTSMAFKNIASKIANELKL
Sequence of Maternal embryonic leucine zipper kinase (Homo sapiens) (Q14680 whole entry, looked up): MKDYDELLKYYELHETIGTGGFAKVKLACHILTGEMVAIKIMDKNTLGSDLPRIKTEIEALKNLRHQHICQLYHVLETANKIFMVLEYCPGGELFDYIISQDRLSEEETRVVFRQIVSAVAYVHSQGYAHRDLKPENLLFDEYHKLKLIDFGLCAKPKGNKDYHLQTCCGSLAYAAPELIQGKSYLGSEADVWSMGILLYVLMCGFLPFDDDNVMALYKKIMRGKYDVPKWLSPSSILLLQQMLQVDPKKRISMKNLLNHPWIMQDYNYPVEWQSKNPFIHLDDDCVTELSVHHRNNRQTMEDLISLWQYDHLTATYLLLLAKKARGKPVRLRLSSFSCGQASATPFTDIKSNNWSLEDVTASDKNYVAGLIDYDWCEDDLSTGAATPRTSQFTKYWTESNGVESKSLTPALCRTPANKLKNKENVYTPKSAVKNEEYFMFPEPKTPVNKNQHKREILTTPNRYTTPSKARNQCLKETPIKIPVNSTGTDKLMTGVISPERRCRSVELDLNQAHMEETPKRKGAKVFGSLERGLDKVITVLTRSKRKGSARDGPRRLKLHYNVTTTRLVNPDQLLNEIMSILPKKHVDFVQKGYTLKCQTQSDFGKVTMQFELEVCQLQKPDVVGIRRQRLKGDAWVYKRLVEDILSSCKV
Sequence of Phosphorylase b kinase gamma catalytic chain, skeletal muscle/heart isoform (Homo sapiens) (Q16816 whole entry, looked up, canonical isoform): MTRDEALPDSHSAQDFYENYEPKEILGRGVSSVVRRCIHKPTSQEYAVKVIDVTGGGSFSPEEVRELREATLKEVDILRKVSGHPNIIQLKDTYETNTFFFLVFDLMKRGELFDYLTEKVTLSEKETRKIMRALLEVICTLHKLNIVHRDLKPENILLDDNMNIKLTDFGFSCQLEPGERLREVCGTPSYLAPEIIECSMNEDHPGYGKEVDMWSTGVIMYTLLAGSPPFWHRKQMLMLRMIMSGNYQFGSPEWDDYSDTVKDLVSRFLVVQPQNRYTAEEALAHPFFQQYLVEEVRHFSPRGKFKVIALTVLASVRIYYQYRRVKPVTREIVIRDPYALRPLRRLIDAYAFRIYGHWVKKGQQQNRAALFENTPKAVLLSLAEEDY
Sequence of Serine/threonine-protein kinase pim-1 (Homo sapiens) (P11309 whole entry, looked up): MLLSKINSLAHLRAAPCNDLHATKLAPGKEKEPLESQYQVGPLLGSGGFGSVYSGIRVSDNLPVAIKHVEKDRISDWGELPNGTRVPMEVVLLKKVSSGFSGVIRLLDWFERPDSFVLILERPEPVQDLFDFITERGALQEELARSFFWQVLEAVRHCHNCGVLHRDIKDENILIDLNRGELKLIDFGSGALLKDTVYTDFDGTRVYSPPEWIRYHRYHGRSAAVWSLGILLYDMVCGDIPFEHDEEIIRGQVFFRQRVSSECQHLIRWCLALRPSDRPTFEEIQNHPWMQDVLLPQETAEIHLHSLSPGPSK
Sequence of MAP kinase-interacting serine/threonine-protein kinase 2 (Homo sapiens) (Q9HBH9 whole entry, looked up): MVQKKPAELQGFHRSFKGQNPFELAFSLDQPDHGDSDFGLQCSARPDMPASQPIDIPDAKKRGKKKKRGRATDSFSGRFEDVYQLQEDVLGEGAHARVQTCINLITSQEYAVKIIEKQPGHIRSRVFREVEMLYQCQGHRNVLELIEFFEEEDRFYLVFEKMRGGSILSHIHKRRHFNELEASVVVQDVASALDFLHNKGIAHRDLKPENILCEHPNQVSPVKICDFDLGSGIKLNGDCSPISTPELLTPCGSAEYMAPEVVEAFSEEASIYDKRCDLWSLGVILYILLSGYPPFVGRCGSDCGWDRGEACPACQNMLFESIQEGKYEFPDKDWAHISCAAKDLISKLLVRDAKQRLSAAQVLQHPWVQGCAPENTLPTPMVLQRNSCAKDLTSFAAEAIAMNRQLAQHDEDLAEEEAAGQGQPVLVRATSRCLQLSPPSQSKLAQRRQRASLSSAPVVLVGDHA
Sequence of PAS domain-containing serine/threonine-protein kinase (Homo sapiens) (Q96RG2 whole entry, the tested form may be a part, canonical isoform): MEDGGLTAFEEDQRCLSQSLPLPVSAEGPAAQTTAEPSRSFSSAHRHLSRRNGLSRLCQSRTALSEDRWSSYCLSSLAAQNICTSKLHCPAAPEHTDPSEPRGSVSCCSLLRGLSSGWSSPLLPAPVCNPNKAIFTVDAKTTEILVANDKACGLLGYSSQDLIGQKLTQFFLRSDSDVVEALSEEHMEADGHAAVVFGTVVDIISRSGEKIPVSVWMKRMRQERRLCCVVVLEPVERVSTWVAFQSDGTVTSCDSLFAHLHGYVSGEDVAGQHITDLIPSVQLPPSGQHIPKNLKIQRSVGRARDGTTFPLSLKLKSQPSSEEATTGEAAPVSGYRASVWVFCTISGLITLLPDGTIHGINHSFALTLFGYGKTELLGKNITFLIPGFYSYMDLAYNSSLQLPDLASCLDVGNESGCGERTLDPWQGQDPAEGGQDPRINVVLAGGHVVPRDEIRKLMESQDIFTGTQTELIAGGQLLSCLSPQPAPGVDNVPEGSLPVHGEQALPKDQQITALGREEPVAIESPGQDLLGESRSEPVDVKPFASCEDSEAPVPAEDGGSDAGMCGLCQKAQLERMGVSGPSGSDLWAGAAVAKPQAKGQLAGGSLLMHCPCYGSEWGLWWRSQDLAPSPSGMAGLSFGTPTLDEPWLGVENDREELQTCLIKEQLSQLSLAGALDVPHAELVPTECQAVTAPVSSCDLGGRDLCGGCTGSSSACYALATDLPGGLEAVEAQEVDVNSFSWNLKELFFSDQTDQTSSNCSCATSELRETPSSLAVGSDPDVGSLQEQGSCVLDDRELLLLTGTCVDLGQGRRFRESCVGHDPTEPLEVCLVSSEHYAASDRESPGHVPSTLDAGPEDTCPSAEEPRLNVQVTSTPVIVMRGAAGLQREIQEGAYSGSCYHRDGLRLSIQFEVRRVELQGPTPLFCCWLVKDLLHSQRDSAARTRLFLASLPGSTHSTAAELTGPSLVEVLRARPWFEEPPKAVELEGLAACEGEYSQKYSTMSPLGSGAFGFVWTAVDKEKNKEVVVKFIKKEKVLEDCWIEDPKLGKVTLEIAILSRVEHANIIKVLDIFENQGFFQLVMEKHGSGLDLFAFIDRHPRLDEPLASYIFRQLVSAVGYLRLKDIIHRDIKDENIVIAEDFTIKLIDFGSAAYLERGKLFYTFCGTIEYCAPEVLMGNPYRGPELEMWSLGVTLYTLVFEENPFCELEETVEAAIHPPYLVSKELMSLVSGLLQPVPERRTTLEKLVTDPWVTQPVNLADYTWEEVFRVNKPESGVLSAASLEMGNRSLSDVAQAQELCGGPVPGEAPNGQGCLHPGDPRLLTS

| SMILES | inhibition [1] | inhibition [2] | inhibition [3] | inhibition [4] | inhibition [5] | inhibition [6] | inhibition [7] | inhibition [8] | inhibition [9] | inhibition [10] | inhibition [11] | inhibition [12] | inhibition [13] | inhibition [14] | inhibition [15] | inhibition [16] | inhibition [17] | inhibition [18] | inhibition [19] | inhibition [20] |
| --- | --- | --- | --- | --- | --- | --- | --- | --- | --- | --- | --- | --- | --- | --- | --- | --- | --- | --- | --- | --- |
| Fc1ccc(Nc2nccc(-c3c(-c4ccc(C(F)(F)F)cc4)nn4ncccc34)n2)cc1F | 3.91% | 1.29% | 2.56% | 1.38% | 3.78% | 2.72% | 2.85% | 0.89% | 2.32% | -0.1% | 2.64% | 0.46% | -1.14% | -0.56% | 1.84% | 3.81% | 0.35% | 1.07% | 0.89% | 0.92% |
| Nc1nonc1-c1nc2cnccc2n1C1CC1 | 22.6% and 19% | 3.74% and 2.4% | 11% and 8.22% | 10.2% and 12.6% | 66.9% and 71.4% | 3.95% and 1.61% | 9.32% and 10.2% | 4.37% and 1.55% | 18.2% and 15.1% | 3.55% and -0.71% | 17.9% and 14.9% | 0.62% and -0.65% | 1.08% and 0.92% | 5% and 3.93% | 7.51% and 3.48% | 4.1% and 2.66% | 1.15% and 2.16% | 12.4% and 13.8% | 56.3% and 59.1% | 1.57% and -2.36% |
| CS(=O)(=O)Nc1ccc(-c2ccc3c(NC(=O)C4CC4)n[nH]c3c2)cc1 | 0.81% | 2.19% | 2.82% | 2.17% | 3.47% | 2.36% | 2.11% | 1.69% | 1.32% | -0.79% | 0.66% | 0.49% | -0.44% | 1.67% | 5.46% | 3.59% | -0.4% | 0.94% | 2% | 0.44% |
| Cc1ccc(-c2cc3c(NC(=O)C4CC4)ncnc3o2)cc1 | 7.2% | 1.77% | 3.33% | 2.47% | 4.56% | 1.56% | 6.36% | 1.94% | 5.77% | 1.3% | 3.45% | 0.53% | 0.26% | 3.62% | 9.89% | 4.46% | 1.83% | 0.73% | 1.91% | 0.35% |
| CC(C)c1ccc(-c2cc(-c3c[nH]nc3-c3ccccn3)ccn2)cc1 | 0.71% | -0.28% | 0.5% | 1.44% | 3.48% | 1.48% | 3.11% | 0.97% | 2.83% | -2.82% | -0.26% | -0.36% | -1.24% | 0.46% | 1.25% | -0.69% | -0.76% | 0.3% | -0.2% | -0.34% |
| COc1cc(N2CCN(C(C)C)CC2)ccc1Nc1nc(Nc2cccc(F)c2C(=O)O)c2cc[nH]c2n1 | 4.97% | 1.88% | 5.09% | 2.86% | 7.68% | 3.1% | 5.88% | 1.57% | 5.1% | 1.11% | 3.36% | 0.65% | 0.52% | 8.07% | 39.8% | 6.18% | 19.9% | -0.13% | 1.42% | 0.01% |
| NS(=O)(=O)c1ccc(N/N=C2\C(=O)Nc3ccc(C(=O)NCc4ccncc4)cc32)cc1 | 34.4% | 4.76% | 33.7% | 49.6% | 90.6% | 2.18% | 10.9% | 1.66% | 6.27% | 0.88% | 21.3% | 0.76% | 2.6% | 5.19% | 28.9% | 4.99% | 11.4% | 1.75% | 7.29% | 0.12% |
